An excerpt weighted towards active compounds, which were near 12% of everything screened.
BAZ2B block = qHTS Assay for Inhibitors of BAZ2B. AlphaScreen BAZ2B-H3K14Ac peptide displacement. Potency, µM (top dose mostly 114 µM), for inactives: at the top dose activity change, negative = inhibition, usual class: inhibitors. hit rate 4.4% among 360,000. AID 504333, 2011; further: on the % scale 0 is the no-effect control and ±100 the full control effect; nearly all actives have a fitted effect of over 60% in size
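BAZ2B 50 nM plus b-H3(5-23)K14Ac 50 nM, PBS pH 7.4/0.01% Tween-20, 30 min RT; compound added (max 110 uM), 30 min RT; streptavidin donor/Ni-chelate acceptor beads 10 ug/mL final, 20 min dark; AlphaScreen read.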
HP1b binding inh = HTS for Inhibitors of HP1-beta Chromodomain Interactions with Methylated Histone Tails; Chromobox protein homolog 1 (Homo sapiens), P83916; AlphaScreen HP1-beta / biotin-H3K9me3 peptide binding; Potency, µM (doses to about 114 µM), without a hit: at the top dose activity change, negative = inhibition, actives largely listed as inhibitors; hit rate 0.56% among 390,000; further: nearly all actives have a fitted effect of over 70% in size
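HP1-beta protein (50 nM final) preincubated 30 min at room temperature with biotinylated H3(1-18)K9me3 peptide (50 nM) in PBS pH 7.4, 0.01% Tween-20, then compound added for 30 min. AlphaScreen streptavidin donor/nickel chelate acceptor beads (10 ug/mL final), 30 min dark, luminescence read.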
G9a inh = qHTS Assay for Inhibitors of Histone Lysine Methyltransferase G9a. Histone-lysine N-methyltransferase EHMT2 (Homo sapiens), Q96KQ7. G9a H3K9 monomethylation, AlphaScreen, 2 h. Potency, µM (top dose mostly 102 µM), for the others: at the highest dose activity, negative = inhibition, most hits filed as inhibitors. hit rate 8.8% among 350,000. AID 504332, 2011; further: on the % scale 0 is the no-effect control and ±100 the full control effect; nearly all actives have a fitted effect of over 75% in size
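Using a bead-based AlphaScreen, monomethylated H3K9 product from 2 h room-temperature reactions (G9a 20 nM, peptide 500 nM, SAM 20 uM) was detected with 0.5 ug/mL rabbit anti-H3K9me1 antibody.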
Sfp PPTase inh = qHTS Assay for Inhibitors of Bacillus subtilis Sfp phosphopantetheinyl transferase (PPTase) | hit rate 3.5% among 310,000 | Biochemical Sfp PPTase activity, qHTS | AID 1490, 2009 | Potency, µM, for inactives: largest response in the series, negative = inhibition, hits mostly inhibitors;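 further: the enzyme is Sfp with the accession as filed and its product quenches rhodamine fluorescence; 0% = enzyme reaction without inhibitor and -100% = no enzyme wells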
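Fluorescence-quenching assay with 15 nM Sfp, 5 uM rhodamine-CoA and 12.5 uM BHQ-2-labelled ybbR peptide in pH 7.6 Hepes/MgCl2 buffer. Enzyme was pre-incubated with compound for 15 min at room temperature. Rate was taken from the 30-min fluorescence change (525/598 nm).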
JMJD2A Tudor = qHTS Assay for Inhibitors of JMJD2A-Tudor Domain; AlphaScreen JMJD2A-Tudor / H3K4me3 peptide binding; Lysine-specific demethylase 4A (Homo sapiens), O75164; hit rate 4.4% among 390,000; Potency, µM (highest dose often 114 µM), for inactives: at the highest dose activity change, negative = inhibition, most hits filed as inhibitors; further: on the % scale 0 is the no-effect control and ±100 the full control effect; nearly all actives have a fitted effect of over 50% in size
* marks the source's active call; other numbers are inactive results; ? = inconclusive; nt = no result given; [ ] = dose if it differs, or a comment. The call rests on the fitted dose curve; in most records, active means well fitted curve in the direction sought with a large enough effect; inconclusive means small, poorly fitted or top-dose-only effect, or another doubt; inactive means no such curve, though single readings can be large; an effect the other way counts as inactive or inconclusive. Potency means the concentration at half of the fitted maximal effect.

SMILES | BAZ2B block | HP1b binding inh | G9a inh | Sfp PPTase inh | JMJD2A Tudor
CCCCCS(=O)(=O)c1oc(-c2cccs2)nc1S(=O)(=O)c1ccc(C)cc1 | -5% | 54% | 3.5µM* | nt | -15%
CN(C)Cc1c(C(=O)N/N=C/c2ccc(OCc3ccc(F)cc3)cc2)nnn1-c1nonc1N | -5% | 16% | 8% | 2% | -13%
Clc1cc2c(nn1)Nc1ccccc1S2 | 0% | 25% | 5% | 22% | -9%
NC(=O)CC[C@@H]1NC(=O)[C@@H]2CCCN2C(=O)c2cc([N+](=O)[O-])cc(I)c2NCCC[C@@H](C(=O)NC(CC(=O)O)C(N)=O)NC1=O (stereo partly drawn) | -3% | 21% | ? | 21% | -12%
Cc1cc(/C=N/NC(=O)c2ccccn2)c(C)n1-c1cccc([N+](=O)[O-])c1 | 45µM* | ? | ? | ? | ?
COc1ccc(-c2nc(CNC(=O)Nc3ccccc3)c(C)o2)c(OC)c1 | -27% | 10% | ? | nt | -7%
COc1ccc(N2CCN(C(=O)C3CCN(c4nc5ccc(C)cc5[nH]4)CC3)CC2)cc1 | -31% | 9%[57 µM] | ? | nt | -26%
CC(=O)Nc1ccc2c(c1)nc1n2CCN(C2CCCCC2)C1 | ? | -3% | 10µM* | 8% | -29%
Cc1cccc(N2CCN(C3(c4ccccc4)C(=O)c4ccccc4C3=O)CC2)c1C | -17%[57.1 µM] | -16% | ? | nt | ?
CC(=O)c1cccc(NC(=O)COC(=O)c2cccs2)c1 | -1% | 1% | 18% | -17% | ?
COc1ccccc1OCC(=O)Nc1sc2c(c1C(N)=O)CCC2 | nt | 11% | nt | nt | ?
O=C(Nc1ccc(Nc2ccccc2)cc1)c1cc([N+](=O)[O-])ccc1Cl | 40µM* | 19% | -23% | 14% | ?
Brc1ccc(-c2csc(/N=C/N3CCOCC3)n2)cc1 | -39% | 3% | 50µM* | 6% | -19%
C/C=C/C=C\C(=O)Nc1cccc(C2=NOC3(C2)C[C@@H](C(N)=O)N(C(=O)/C(C)=C/C)C3)c1 (stereo partly drawn) | -8% | -25% | -6%[12.7 µM] | 25µM* | ?
Cc1ccccc1NC(=O)CSc1ccsc1[N+](=O)[O-] | 40µM* | ? | ? | -10% | 25µM*
CCN(C(=O)CSc1nc2ccccc2n1CC(C)C)c1c(N)n(Cc2ccccc2)c(=O)[nH]c1=O | nt | 53% | nt | nt | -12%
Cc1cc(C2C(C#N)=C(N)SC(N)=C2C#N)c(C)s1 | -6% | 18% | 1.3µM* | ? | ?
CC(C)CNc1nc(Oc2ccc(=O)[nH]n2)nc(N2CCOCC2)n1 | -11% | 38% | nt | -11% | -10%
CCOC(=O)c1nnc(-c2ccccc2)nc1Sc1ccccc1Cl | -7% | 7% | -6% | 79µM* | ?
Cc1ccc(C(=O)NC(=S)NNC(=O)c2ccccc2[N+](=O)[O-])cc1 | 3% | -26% | 8.9µM* | 45µM* | 56µM*
Cc1cccc(N2CC(c3nc4ccccc4n3C)CC2=O)c1C (stereo not drawn) | 5% | 32% | 20% | 11% | -8%
COc1ccc(C2CC(=O)c3cc(-c4nc(-c5cccc([N+](=O)[O-])c5)cs4)c(=O)n(-c4ccccc4C)c3C2)cc1 (stereo not drawn) | ? | 24% | 3.5µM* | nt | -16%
Cc1ccccc1OC(C)C(=O)Nc1cccnc1 (stereo not drawn) | -3% | 32% | 16% | 14% | -13%
Cc1cccnc1NC(=O)c1ccccc1-c1ccccc1C(=O)Nc1ncccc1C | 10% | 38% | 1%[59 µM] | 5% | 8%

Bioassay records from PubChem BioAssay.
